Inconclusive results are not listed. A call without a number means that no potency is given here. Where a structure was tested more than once in an assay, its records may differ in their call. Active and inactive are the calls of the source. Unless noted, calls follow the shape of the full dose curve.
What was measured:
[1] = Nuclear factor erythroid 2-related factor 2/antioxidant responsive element (Nrf2/ARE) small molecule agonists: qHTS cell viability counter screen in human keratinocytes (AID 1919968; active = well fitted curve in the direction sought with a large enough effect in the repeat runs; an effect the other way counts as inactive or inconclusive; also: nearly all actives have a fitted effect of over 55% in size)
In short: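 Stably transfected HaCaT (KeratinoSens), 1,500/well. Test agents in DMSO were applied for 23 h, 37 C/5% CO2. CellTiter-Fluor was incubated 1 h before the fluorescence read.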

[2] = target: Gonadotropin-releasing hormone receptor (Homo sapiens) (UniProt P30968); assay: Human gonadotropin-releasing hormone receptor (GnRHR) small molecule agonists, calcium flux assay in GnRHR-HEK293 cells (AID 1920063); also: nearly all actives have a fitted effect of over 35% in size
Gonadotropin-releasing hormone receptor (Homo sapiens), sequence (P30968 whole entry, looked up): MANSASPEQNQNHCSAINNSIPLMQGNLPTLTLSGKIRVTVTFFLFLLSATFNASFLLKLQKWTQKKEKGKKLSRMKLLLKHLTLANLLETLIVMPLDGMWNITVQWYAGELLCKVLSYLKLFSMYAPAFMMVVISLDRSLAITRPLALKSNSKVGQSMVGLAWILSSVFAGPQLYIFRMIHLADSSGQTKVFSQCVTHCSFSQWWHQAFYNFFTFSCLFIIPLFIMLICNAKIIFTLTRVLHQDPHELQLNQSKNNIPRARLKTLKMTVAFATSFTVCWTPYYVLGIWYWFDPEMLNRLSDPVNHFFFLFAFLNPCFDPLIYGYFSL
In short: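 Stable human GnRHR HEK293 line. 18 h plating, then calcium dye for 1 h at 37 C. Agonist-mode compound addition from DMSO stocks; fluorescence monitored 3 min.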

[3] = target: KiSS-1 receptor (Homo sapiens) (UniProt Q969F8); assay: Human kisspeptin (KISS1R) small molecule agonists, calcium flux assay in KISS1R-HEK293 cells (AID 1920064; active = well fitted curve in the direction sought with a large enough effect in the repeat runs; an effect the other way counts as inactive or inconclusive)
KiSS-1 receptor (Homo sapiens), sequence (Q969F8 whole entry, looked up): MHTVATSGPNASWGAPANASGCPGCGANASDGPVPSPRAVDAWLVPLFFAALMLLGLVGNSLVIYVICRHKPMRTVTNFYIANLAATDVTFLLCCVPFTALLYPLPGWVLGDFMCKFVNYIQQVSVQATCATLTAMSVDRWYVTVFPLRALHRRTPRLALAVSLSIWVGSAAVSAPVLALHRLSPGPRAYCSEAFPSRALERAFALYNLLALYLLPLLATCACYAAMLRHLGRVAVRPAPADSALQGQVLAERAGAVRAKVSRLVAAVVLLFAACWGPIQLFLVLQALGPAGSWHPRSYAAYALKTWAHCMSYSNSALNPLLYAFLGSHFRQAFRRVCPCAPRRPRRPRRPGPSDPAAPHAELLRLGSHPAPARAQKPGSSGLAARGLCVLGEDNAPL
In short: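 After overnight (18 h) culture at 37 C/5% CO2, human KISS1R-HEK293 cells received calcium dye for 1 h, then test compound; emission at 540 nm (excitation 480 nm) was tracked for 3 min.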

[4] = G protein-coupled receptor (GPCR) small molecule agonists, calcium flux assay: HEK293 wild type cell line counter screen (AID 1920065)
In short: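 Following 18 h incubation at 37 C/5% CO2, plates got calcium dye for 1 h; compounds, ATP or DMSO were then pinned in and fluorescence followed kinetically (480/540 nm).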

[5] = p53 small molecule agonists, cell-based qHTS assay with rat liver microsomes (AID 1963578)
In short: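 Read-out is beta-lactamase reporter fluorescence (LiveBLAzer, 2 h, room temperature, dark) in p53RE-bla cells treated 16 h at 37 C with compound, rat liver microsomes and NADPH, both 0.5 mg/mL final.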

[6] = p53 small molecule agonists, cell-based qHTS assay with human liver microsomes: qHTS cell viability counter screen (AID 1963579); also: nearly all actives have a fitted effect of over 45% in size; also: potency is read from the fitted curve at half-maximal effect
In short: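 Cells carrying the p53 response-element beta-lactamase reporter are treated for 16 h at 37 C with test compounds in the presence of human liver microsomes and NADPH (both 0.5 mg/mL final); ATP-based CellTiter-Glo luminescence then reports viability.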

[7] = p53 small molecule agonists, cell-based qHTS assay with rat liver microsomes: qHTS cell viability counter screen (AID 1963580); also: nearly all actives have a fitted effect of over 45% in size
In short: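 Cytotoxicity counter screen: intracellular ATP read by CellTiter-Glo luminescence in the p53 reporter wells. HCT-116 p53RE-bla cells were treated for 16 h at 37 C alongside rat liver microsomes and NADPH, each 0.5 mg/mL final.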

[8] = p53 small molecule agonists, cell-based qHTS assay: qHTS cell viability counter screen (AID 1963581); also: nearly all actives have a fitted effect of over 45% in size; also: potency is read from the fitted curve at half-maximal effect
In short: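 qHTS counter screen: 16 h compound exposure at 37 C of p53RE-bla HCT-116 cells (4,000 per well, seeded 5 h prior), cell viability by ATP luminescence.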

[9] = p53 small molecule agonists, cell-based qHTS assay (AID 1963582; active = well fitted activation curve with a large enough effect in the signal ratio in the repeat runs, not every such curve was filed as active; the % refers to the signal ratio)
In short: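 Measured: fluorescence from cleaved LiveBLAzer substrate. System: p53RE-bla cells, 16 h compound treatment at 37 C, 2 h substrate step at room temperature.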

[10] = target: 5-hydroxytryptamine receptor 2A (Homo sapiens) (UniProt P28223); assay: 5-hydroxytryptamine receptor 2A (HTR2A) small molecule antagonists, cell-based qHTS assay (AID 1963586); also: nearly all actives have a fitted effect of over 45% in size
5-hydroxytryptamine receptor 2A (Homo sapiens), sequence (P28223 whole entry, looked up): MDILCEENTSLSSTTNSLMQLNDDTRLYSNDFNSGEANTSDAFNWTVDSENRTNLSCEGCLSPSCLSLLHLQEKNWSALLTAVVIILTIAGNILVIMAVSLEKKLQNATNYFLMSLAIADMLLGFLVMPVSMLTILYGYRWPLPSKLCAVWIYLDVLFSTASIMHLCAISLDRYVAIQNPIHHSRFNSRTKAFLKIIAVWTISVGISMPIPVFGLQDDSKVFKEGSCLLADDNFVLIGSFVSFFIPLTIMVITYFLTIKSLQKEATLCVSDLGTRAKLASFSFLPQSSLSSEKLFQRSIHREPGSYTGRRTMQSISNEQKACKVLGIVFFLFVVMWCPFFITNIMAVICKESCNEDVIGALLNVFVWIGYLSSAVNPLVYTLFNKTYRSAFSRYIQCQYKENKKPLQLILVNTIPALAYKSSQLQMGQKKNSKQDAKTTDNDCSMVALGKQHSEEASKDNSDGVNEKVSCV
In short: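 CHO cells stably expressing human HTR2A were plated for 18 h at 37 C, then loaded with calcium dye for 1 h. Compounds were preincubated 5 min at room temperature before DOI (4 nM solution) was added. Kinetic fluorescence was read for 3 min.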

[11] = target: Muscarinic acetylcholine receptor M1 (Homo sapiens) (UniProt P11229); assay: Cholinergic receptor muscarinic 1 (CHRM1) small molecule antagonists, cell-based qHTS assay (AID 1963588); also: nearly all actives have a fitted effect of over 40% in size
Muscarinic acetylcholine receptor M1 (Homo sapiens), sequence (P11229 whole entry, looked up): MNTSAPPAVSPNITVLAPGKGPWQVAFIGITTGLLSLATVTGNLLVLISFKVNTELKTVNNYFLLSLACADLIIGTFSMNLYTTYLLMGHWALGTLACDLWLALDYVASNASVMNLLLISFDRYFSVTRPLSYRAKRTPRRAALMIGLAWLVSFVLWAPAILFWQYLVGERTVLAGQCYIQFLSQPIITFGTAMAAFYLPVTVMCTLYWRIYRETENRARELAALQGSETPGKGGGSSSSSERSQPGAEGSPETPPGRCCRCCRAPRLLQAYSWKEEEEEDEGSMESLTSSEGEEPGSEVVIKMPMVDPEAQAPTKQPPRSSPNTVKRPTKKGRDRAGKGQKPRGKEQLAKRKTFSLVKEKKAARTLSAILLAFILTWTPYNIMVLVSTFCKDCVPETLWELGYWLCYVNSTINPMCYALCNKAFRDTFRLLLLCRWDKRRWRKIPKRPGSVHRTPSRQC
In short: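 Compounds were tested at 15 concentrations in three independent runs. Dye-loaded CHRM1-CHO cells were exposed 5 min at room temperature before stimulation by acetylcholine added at 50nM. Intracellular calcium was read kinetically on FDSS for 3 min.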

[12] = target: Muscarinic acetylcholine receptor M1 (Homo sapiens) (UniProt P11229); assay: Cholinergic receptor muscarinic 1 (CHRM1) small molecule agonists, cell-based qHTS assay (AID 1963589); also: nearly all actives have a fitted effect of over 35% in size; also: potency is read from the fitted curve at half-maximal effect
In short: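 Kinetic fluorescence (1 s intervals) of calcium-sensitive dye in human M1 CHO cells after compound addition; cells pre-incubated 18 h at 37 C/5% CO2 and dye-loaded 1 h.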

[13] = cAMP Responsive Elements (CRE) small molecule agonists, cell-based qHTS assay (AID 1963590)
In short: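 Test agents in DMSO were incubated 3 h at 37 C/5% CO2 with CRE-bla HEK 293T cells seeded 18 h earlier; LiveBLAzer B/G FRET substrate was added and read after 2 h at room temperature.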

[14] = cAMP Responsive Elements (CRE) small molecule antagonists, cell-based qHTS assay (AID 1963591; active = well fitted inhibition curve with a large enough effect in the signal ratio in the repeat runs, not every such curve was filed as active; the % refers to the signal ratio; also: potency is read from the fitted curve at half-maximal effect)
In short: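 Reporter line CRE-bla HEK 293T in dialyzed-FBS DMEM; cells preincubated 18 h, treated 3 h with compound plus NKH477 (0.25 uM final); LiveBLAzer FRET, 2 h RT.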

[15] = target: Beta-2 adrenergic receptor (Homo sapiens) (UniProt P07550); assay: Adrenergic beta2 receptor (ADRB2) small molecule antagonists, cell-based qHTS assay (AID 1963592); also: nearly all actives have a fitted effect of over 50% in size; also: potency is read from the fitted curve at half-maximal effect
Beta-2 adrenergic receptor (Homo sapiens), sequence (P07550 whole entry, looked up): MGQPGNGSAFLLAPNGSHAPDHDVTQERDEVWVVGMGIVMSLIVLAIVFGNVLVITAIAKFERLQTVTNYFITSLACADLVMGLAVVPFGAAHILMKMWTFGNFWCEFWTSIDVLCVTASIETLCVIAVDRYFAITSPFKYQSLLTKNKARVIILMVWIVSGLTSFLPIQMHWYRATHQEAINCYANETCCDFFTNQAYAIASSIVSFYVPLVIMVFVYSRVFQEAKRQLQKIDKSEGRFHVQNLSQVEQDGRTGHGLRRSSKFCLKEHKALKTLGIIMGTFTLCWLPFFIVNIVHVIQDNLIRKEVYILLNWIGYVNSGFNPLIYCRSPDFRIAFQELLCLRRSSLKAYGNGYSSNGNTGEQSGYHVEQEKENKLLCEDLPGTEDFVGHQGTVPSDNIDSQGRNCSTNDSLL
In short: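 Assay format: CHO-ADRB2 cells, 18-20hr seeding at 37C/5% CO2, then compound plus 1nM isoproterenol agonist mix for 0.5hr RT. Homogeneous time-resolved fluorescence cAMP detection after 1hr, expressed as 665/615 nm ratio.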

[16] = target: D(2) dopamine receptor (Homo sapiens) (UniProt P14416); assay: Dopamine D2 receptor (DRD2) small molecule agonists, cell-based qHTS assay (AID 1963594); also: nearly all actives have a fitted effect of over 35% in size; also: potency is read from the fitted curve at half-maximal effect
D(2) dopamine receptor (Homo sapiens), sequence (P14416 whole entry, looked up): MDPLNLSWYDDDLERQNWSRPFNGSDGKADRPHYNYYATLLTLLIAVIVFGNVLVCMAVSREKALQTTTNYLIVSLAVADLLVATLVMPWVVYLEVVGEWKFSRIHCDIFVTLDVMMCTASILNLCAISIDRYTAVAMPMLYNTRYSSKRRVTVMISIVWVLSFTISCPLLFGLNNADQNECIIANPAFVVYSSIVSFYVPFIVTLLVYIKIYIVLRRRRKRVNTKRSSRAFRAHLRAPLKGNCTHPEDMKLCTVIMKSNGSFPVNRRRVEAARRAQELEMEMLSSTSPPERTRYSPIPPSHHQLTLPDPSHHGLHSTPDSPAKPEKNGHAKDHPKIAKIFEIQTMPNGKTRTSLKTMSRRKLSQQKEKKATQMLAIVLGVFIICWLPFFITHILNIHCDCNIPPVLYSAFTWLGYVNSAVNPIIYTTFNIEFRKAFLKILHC
In short: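 cAMP accumulation in DRD2-HEK293 cells measured by HTRF after 1 h detection; compounds added 10 min before NKH477 (200nM […]) forskolin-analogue stimulation, 30 min at room temperature, with Ro20-1724 present at 0.1 mM final.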

[17] = target: D(2) dopamine receptor (Homo sapiens) (UniProt P14416); assay: Dopamine D2 receptor (DRD2) small molecule antagonists, cell-based qHTS assay (AID 1963595; active = well fitted inhibition curve with a large enough effect in the signal ratio in the repeat runs, with a control signal flat; the % refers to the signal ratio)
In short: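 Antagonist mode in DRD2-HEK293 cells: after compound addition with 0.1 mM Ro20-1724, cells received quinpirole (12 nM) and NKH477 (200 nM) for 30 min at room temperature; HTRF cAMP read after 1 h detection.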

[18] = p53 small molecule agonists, cell-based qHTS assay with human liver microsomes (AID 1963577); also: potency is read from the fitted curve at half-maximal effect
In short: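 Compounds act here after metabolic activation: human liver microsomes and NADPH, both at 0.5 mg/mL final, were co-added to p53RE-bla cells. Incubation ran 16 h at 37 C, followed by LiveBLAzer detection.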

[19] = target: Beta-2 adrenergic receptor (Homo sapiens) (UniProt P07550); assay: Adrenergic beta2 receptor (ADRB2) small molecule agonists, cell-based qHTS assay (AID 1963593);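 also: CHO cells stably overexpressing human ADRB2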
In short: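 CHO cells stably over-expressing ADRB2 were plated overnight at 37C, then dosed with compounds plus a stimulation mix containing 100uM IBMX and 25uM Ro-20-1724 for 0.5hr at room temperature. cAMP was measured by HTRF competition, 1hr.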

[20] = target: 5-hydroxytryptamine receptor 2A (Homo sapiens) (UniProt P28223); assay: 5-hydroxytryptamine receptor 2A (HTR2A) small molecule agonists, cell-based qHTS assay (AID 1963587); also: nearly all actives have a fitted effect of over 30% in size
In short: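 Kinetic calcium-flux fluorescence (2 min, 1 sec intervals) after compound addition in agonist mode. HTR2A-CHO cells were cultured 18 h, then dye-loaded 1 h at 37 C.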

Row | Compound | Potency [1] | Potency [2] | Potency [3] | Potency [4] | Potency [5] | Potency [6] | Potency [7] | Potency [8] | Potency [9] | Potency [10] | Potency [11] | Potency [12] | Potency [13] | Potency [14] | Potency [15] | Potency [16] | Potency [17] | Potency [18] | Potency [19] | Potency [20]
1 | COS(=O)(=O)c1ccc(C)cc1 | inactive | inactive | inactive | inactive | inactive | inactive | inactive | inactive | inactive | inactive | inactive | inactive | inactive | inactive | inactive | inactive | inactive | – | – | –
2 | C=CC(=O)OCCO | inactive | inactive | inactive | inactive | – | inactive | inactive | inactive | – | inactive | inactive | inactive | inactive | inactive | inactive | inactive | inactive | inactive | inactive | –
3 | C[N+](C)(C)C | inactive | inactive | inactive | inactive | – | inactive | inactive | inactive | inactive | inactive | inactive | 22.1 µM (active) | inactive | inactive | inactive | – | inactive | inactive | inactive | inactive
4 | C[C@]12CCC(=O)C[C@@H]1CC[C@@H]1[C@@H]2CC[C@]2(C)[C@@H](O)CC[C@@H]12 | inactive | inactive | inactive | inactive | – | 35.9 µM (active) and inactive | inactive | inactive | inactive | – | – | – | – | – | 9.7 µM (active) | inactive | inactive | – | – | –
5 | O=[N+]([O-])O | inactive | inactive | inactive | inactive | – | inactive | inactive | inactive | – | inactive | inactive | inactive | inactive | inactive | inactive | – | inactive | – | inactive | inactive
6 | CC(Cl)(Cl)C(=O)O | inactive | inactive | inactive | inactive | – | inactive | inactive | inactive | – | inactive | – | inactive | inactive | inactive | inactive | inactive | inactive | – | inactive | inactive
7 | CCOP(=S)(OCC)Oc1cnc2ccccc2n1 | inactive | inactive | inactive | inactive | inactive | – | inactive | inactive | inactive | inactive | inactive | inactive | inactive | inactive | inactive | inactive | inactive | – | inactive | inactive
8 | CCCCN(CCCC)SN(C)C(=O)Oc1cccc2c1OC(C)(C)C2 | inactive | inactive | inactive | inactive | – | inactive | inactive | inactive | – | inactive | inactive | inactive | – | inactive | inactive | inactive | inactive | – | – | inactive
9 | Clc1cccc(Cl)c1Cl | inactive | inactive | inactive | inactive | – | inactive | inactive | inactive | – | inactive | inactive | inactive | inactive | inactive | inactive | inactive | inactive | – | inactive | inactive
10 | CCOP(=S)(OCC)O/N=C(\C#N)c1ccccc1 | inactive | inactive | inactive | inactive | – | inactive | inactive | inactive | inactive | inactive | inactive | inactive | inactive | inactive | inactive | inactive | inactive | 2.57 µM (active) | inactive | –
11 | Cl | inactive | inactive | inactive | inactive | – | inactive | inactive | inactive | – | inactive | inactive | inactive | inactive | inactive | inactive | inactive | inactive | – | inactive | inactive
12 | [Cl-].[Cl-].[Cl-].[Fe+3] | inactive | inactive | inactive | inactive | – | inactive | inactive | – | – | inactive | – | inactive | inactive | inactive | inactive | inactive | inactive | – | inactive | inactive
13 | CCCCCc1cc(O)cc(O)c1 | inactive | inactive | inactive | inactive | – | inactive | inactive | – | inactive | inactive | inactive | inactive | – | inactive | inactive | inactive | inactive | inactive | inactive | inactive
14 | CN1C[C@H](C(=O)N[C@]2(C)O[C@@]3(O)[C@@H]4CCCN4C(=O)[C@H](Cc4ccccc4)N3C2=O)C=C2c3cccc4[nH]cc(c34)C[C@H]21 | inactive | inactive | inactive | inactive | – | inactive | inactive | 1.45 µM (active) and inactive | inactive | – | – | – | inactive | 48.8 µM (active) | – | 1.23 µM (active) | – | inactive | inactive | –
15 | CC[C@H](N)c1ccccc1 | inactive | inactive | inactive | inactive | inactive | inactive | inactive | inactive | inactive | inactive | inactive | inactive | inactive | inactive | inactive | inactive | inactive | – | – | inactive

Source: PubChem BioAssay (Tox21)
